Experimental data from the supplement of paper PMC10849652.
About 8,800 targets were measured; listed, in parts, are those with a hit and a random draw of the rest. About 0.5% of all pairs of compound and target were hits. Unmarked numbers belong to inactive results.

Sequence of UniProt O43399 (O43399 whole entry, looked up): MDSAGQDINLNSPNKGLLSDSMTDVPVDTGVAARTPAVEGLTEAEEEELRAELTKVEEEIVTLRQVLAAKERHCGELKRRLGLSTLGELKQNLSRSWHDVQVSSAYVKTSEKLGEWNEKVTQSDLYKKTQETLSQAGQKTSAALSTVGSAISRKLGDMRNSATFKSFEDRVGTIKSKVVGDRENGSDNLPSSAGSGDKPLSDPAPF
Sequence of UniProt P62328 (P62328 whole entry, looked up): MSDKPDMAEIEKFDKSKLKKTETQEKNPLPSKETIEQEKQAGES
Sequence of UniProt Q24JP5 (Q24JP5 whole entry, looked up): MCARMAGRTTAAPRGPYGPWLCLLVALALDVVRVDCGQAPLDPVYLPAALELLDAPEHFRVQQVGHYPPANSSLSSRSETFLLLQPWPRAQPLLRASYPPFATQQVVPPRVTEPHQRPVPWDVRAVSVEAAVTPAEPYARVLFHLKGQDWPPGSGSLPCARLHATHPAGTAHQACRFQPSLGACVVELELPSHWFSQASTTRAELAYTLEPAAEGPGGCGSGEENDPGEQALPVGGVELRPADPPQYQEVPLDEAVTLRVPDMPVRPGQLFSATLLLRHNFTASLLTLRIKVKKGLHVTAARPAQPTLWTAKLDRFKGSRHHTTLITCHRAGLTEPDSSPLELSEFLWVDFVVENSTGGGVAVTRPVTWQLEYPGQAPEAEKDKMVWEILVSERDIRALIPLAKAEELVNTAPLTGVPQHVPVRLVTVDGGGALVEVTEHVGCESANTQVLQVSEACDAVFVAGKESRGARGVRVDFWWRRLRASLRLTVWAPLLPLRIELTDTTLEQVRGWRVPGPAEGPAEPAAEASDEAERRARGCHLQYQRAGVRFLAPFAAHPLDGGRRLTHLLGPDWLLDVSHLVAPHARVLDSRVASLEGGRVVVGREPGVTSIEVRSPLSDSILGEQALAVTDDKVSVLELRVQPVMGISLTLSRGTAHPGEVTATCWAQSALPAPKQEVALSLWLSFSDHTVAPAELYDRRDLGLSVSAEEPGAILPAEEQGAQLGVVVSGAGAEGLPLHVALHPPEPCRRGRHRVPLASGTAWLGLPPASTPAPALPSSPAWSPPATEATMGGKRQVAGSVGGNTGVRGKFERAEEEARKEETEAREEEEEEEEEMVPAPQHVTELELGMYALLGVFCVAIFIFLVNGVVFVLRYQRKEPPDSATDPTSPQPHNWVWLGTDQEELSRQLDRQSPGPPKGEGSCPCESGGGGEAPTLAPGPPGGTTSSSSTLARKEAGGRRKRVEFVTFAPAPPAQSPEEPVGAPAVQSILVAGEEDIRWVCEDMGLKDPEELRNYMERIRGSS
Sequence of UniProt Q9Y5Z9 (Q9Y5Z9 whole entry, looked up): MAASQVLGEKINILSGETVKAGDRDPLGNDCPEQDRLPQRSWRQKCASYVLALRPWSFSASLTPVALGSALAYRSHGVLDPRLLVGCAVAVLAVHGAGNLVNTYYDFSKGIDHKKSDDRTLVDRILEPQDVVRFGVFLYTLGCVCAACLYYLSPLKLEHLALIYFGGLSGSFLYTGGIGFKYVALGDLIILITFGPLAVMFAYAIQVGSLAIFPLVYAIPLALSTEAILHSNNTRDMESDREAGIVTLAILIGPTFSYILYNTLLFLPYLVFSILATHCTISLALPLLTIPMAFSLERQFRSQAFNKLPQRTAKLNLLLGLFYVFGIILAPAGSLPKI
Sequence of UniProt Q8NDZ6 (Q8NDZ6 whole entry, looked up): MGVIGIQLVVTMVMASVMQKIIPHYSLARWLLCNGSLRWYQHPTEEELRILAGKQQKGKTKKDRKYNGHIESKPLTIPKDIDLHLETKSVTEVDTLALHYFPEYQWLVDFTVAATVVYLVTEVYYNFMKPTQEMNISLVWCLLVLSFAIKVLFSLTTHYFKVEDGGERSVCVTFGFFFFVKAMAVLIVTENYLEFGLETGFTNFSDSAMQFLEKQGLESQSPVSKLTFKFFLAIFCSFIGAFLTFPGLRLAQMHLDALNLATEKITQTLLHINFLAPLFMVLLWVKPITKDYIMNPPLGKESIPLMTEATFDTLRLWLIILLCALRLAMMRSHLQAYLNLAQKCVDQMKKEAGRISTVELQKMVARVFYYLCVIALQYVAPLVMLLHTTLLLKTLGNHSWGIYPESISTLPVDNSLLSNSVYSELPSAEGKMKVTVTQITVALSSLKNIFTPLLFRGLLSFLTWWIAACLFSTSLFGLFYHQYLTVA
Sequence of UniProt Q01664 (Q01664 whole entry, looked up): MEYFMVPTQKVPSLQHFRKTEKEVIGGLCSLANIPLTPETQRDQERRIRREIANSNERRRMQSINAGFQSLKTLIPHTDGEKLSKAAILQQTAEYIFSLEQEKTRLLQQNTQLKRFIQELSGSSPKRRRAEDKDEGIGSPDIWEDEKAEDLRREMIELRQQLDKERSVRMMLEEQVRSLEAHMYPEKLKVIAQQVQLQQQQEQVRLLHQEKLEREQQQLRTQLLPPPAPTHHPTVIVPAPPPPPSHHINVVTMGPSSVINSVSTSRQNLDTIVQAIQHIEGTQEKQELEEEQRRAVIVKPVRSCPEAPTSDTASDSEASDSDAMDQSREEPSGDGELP
Sequence of UniProt P04350 (P04350 whole entry, looked up): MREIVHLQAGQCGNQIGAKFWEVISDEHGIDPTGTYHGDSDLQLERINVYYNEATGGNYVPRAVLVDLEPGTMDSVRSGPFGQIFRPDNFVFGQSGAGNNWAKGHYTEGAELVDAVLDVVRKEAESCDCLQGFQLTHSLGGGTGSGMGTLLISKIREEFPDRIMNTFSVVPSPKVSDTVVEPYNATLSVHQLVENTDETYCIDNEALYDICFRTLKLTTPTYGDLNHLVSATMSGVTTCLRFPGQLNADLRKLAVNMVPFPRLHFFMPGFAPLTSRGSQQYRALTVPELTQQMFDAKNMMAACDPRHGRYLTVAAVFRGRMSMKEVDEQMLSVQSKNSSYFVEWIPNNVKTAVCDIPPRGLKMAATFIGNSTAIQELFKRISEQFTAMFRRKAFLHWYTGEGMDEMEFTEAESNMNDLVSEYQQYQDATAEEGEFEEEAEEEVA
Sequence of UniProt Q8TD43 (Q8TD43 whole entry, looked up): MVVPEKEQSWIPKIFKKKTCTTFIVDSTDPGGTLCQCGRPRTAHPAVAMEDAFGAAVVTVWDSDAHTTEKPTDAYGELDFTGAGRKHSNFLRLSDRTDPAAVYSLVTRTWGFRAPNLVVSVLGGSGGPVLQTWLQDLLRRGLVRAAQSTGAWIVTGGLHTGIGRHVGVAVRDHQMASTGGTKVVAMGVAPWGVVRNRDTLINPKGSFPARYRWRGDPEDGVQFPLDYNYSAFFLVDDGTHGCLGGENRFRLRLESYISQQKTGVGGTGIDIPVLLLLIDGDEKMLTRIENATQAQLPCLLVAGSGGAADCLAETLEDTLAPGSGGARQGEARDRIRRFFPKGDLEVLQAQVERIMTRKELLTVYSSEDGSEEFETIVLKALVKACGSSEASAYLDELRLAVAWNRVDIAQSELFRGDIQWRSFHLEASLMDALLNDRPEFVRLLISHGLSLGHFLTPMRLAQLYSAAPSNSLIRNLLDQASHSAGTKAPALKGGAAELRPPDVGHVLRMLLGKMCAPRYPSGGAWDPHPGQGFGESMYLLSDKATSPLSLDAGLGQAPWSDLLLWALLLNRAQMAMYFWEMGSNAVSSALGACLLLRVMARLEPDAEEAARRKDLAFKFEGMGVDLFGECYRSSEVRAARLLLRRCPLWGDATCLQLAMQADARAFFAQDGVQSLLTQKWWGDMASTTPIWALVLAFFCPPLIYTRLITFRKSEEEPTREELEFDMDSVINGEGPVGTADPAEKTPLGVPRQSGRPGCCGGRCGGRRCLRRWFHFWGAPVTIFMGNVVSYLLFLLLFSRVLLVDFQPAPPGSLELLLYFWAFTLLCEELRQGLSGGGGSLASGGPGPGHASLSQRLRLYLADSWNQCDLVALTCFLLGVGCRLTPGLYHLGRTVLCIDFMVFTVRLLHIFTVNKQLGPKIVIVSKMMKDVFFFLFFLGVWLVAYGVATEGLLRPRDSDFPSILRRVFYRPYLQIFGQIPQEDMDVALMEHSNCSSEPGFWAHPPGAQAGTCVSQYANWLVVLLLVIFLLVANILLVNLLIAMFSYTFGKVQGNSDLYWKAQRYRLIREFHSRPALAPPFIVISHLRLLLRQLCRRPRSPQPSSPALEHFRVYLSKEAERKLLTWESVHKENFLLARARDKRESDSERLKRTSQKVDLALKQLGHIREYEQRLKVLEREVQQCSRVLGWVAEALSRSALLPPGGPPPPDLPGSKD
Sequence of UniProt P06753 (P06753 whole entry, looked up): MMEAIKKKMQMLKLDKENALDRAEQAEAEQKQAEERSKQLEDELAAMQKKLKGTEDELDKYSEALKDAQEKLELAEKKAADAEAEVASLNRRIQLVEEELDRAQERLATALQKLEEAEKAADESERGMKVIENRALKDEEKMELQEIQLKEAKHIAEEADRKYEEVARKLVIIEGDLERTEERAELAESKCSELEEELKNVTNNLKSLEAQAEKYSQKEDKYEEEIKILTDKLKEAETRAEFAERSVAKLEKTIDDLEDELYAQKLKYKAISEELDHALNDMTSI
Sequence of UniProt Q9BRN9 (Q9BRN9 whole entry, looked up): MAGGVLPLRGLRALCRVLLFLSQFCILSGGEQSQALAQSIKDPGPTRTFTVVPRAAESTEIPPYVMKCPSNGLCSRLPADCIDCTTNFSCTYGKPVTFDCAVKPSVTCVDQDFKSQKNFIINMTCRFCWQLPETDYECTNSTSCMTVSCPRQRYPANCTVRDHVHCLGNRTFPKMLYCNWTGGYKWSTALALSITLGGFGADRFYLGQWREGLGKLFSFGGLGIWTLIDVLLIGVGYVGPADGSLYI
Sequence of UniProt Q9NRX6 (Q9NRX6 whole entry, looked up): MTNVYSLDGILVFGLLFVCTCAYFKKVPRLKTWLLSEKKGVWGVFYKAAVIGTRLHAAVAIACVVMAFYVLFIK

These targets were tested with c1ccc([C@@H]2C[C@H]2NC2CCNCC2)cc1 (assay: log2 fold change, soluble protein after heating vs DMSO (PISA); higher = thermal stabilisation; K562 lysate, 10 uM; active = over 0.2 and 3.5 SD of the protein, either way, in both replicates (recomputed)).
Summary of the method: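 The values are log-two fold changes in thermal stability compared with solvent controls and come from duplicates. They were obtained by TMTpro 16plex LC-MS/MS, with channel sums equalised, on the supernatant after 21,000xg for 90 min. That supernatant came from crude K562 extract at 1 mg/mL protein treated with 10 μM compound for 30 min, heated for 3 min across 48°C-58°C, pooled and brought to 0.5% NP-40 at 4°C.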
Work on TCF20 (UniProt Q9UGU0) yielded a log2 fold change of -0.059. Work on TFAP4 (UniProt Q01664) yielded a log2 fold change of 0.081. TCF3 (UniProt X6REB3) gave a log2 fold change of -0.25. With TMEM167B (UniProt Q9NRX6) the log2 fold change was -0.187. TPD52L2 isoform 3 (UniProt O43399) showed a log2 fold change of 0.098. For TCF4 (UniProt P15884), the log2 fold change was 0.091. TENM4 (UniProt Q6N022) was tested, and the log2 fold change was 0.137. For TPM3 isoform 3 (UniProt P06753), the log2 fold change was -0.266. TUBB4A (UniProt P04350) showed a log2 fold change of 0.044. With TNKS (UniProt O95271) the log2 fold change was -0.035. TRAF7 (UniProt Q6Q0C0) was tested, and the log2 fold change was 0.238. In the case of TJP1 (UniProt H0Y3R8), the log2 fold change is reported as 0.031. With TMEM132A isoform 2 (UniProt Q24JP5) the log2 fold change was -0.066. TUBA4A (UniProt C9JQ00) gave a log2 fold change of 0.056. For TRPM4 (UniProt Q8TD43), the log2 fold change was -0.354. For TNIK isoform 5 (UniProt Q9UKE5), the log2 fold change was -0.041. TLK2 isoform 3 (UniProt Q86UE8) gave a log2 fold change of 0.097. TSPAN3 (UniProt O60637) gave a log2 fold change of 0.16. Work on U2AF1L5 (UniProt P0DN76) yielded a log2 fold change of -0.499. Work on UBN1 (UniProt Q9NPG3) yielded a log2 fold change of 0.085. For TNFAIP3 (UniProt P21580), the log2 fold change was 0.06. Work on TMEM161B (UniProt Q8NDZ6) yielded a log2 fold change of -0.025. TM2D3 (UniProt Q9BRN9) was tested, and the log2 fold change was -0.513. TMSB4X (UniProt P62328) gave a log2 fold change of 0.176. For TUBB4A (UniProt M0QYM7), the log2 fold change was -0.074. With UBIAD1 (UniProt Q9Y5Z9) the log2 fold change was 0.025. For TLE3 isoform 5 (UniProt Q04726), the log2 fold change was 0.199.
